By AC50 is commonly meant the concentration giving half of the maximal activity seen.

Consider nine compounds from PubChem BioAssay (EPA / NIEHS).

In assay [1] the target is human Phosphodiesterase 10 (PDE10), PDE10A (gene 10846) (UniProt Q9Y233). In words: NVS_ENZ_hPDE10: NovaScreen (NVS) Enzymatic Assay for human Phosphodiesterase 10 (PDE10) (AID 2283195; active means hit-call score of the fitted dose curve at least 0.9, where 1 is the maximum). The method, boiled down:
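Fluorescence/mobility-shift readout of PDE10A enzyme activity, taken 1 h post-dosing. Primary screen in duplicate at 25 uM; actives (e.g. ≥30% inhibition) retested as singleton concentration-response, top concentration 50 uM.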

Assay [2] in a line: BSK_BT_Bcell_Proliferation: Viability Assessment in the BioMAP Diversity Plus: BT Assay for B cell Proliferation (AID 2284227). To be noted: primary human B cells with PBMC. The method, boiled down: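 Human B cell/PBMC co-culture; test chemical added; 72 h; TCA fix (10%), 0.1% SRB stain, A560 for total protein as a proliferation read-out; positive-direction fit vs DMSO baseline.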

Read-out in assay [3]: Interleukin 6 (IL6), IL6 (gene 3569)
Description: BSK_BT_xIL6: BioMAP Diversity Plus: BT Assay for Interleukin 6 (IL6) Biomarker Activity (AID 2284228). To be noted: primary human B cells with PBMC. The method, boiled down: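 Human B cell/PBMC co-culture; secreted IL-6 quantified by Luminex xMAP 24 h after chemical dosing, fitted relative to DMSO. Parallel PBMC viability by Alamar Blue after 1 h pretreatment, 20 ng/mL SEB and TSST-1, 90 h incubation.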

Read-out in assay [4]: Interleukin 17A (IL17A), IL17A (gene 3605)
In words: BSK_BT_xIL17A: BioMAP Diversity Plus: BT Assay for Interleukin 17A (IL17A) Biomarker Activity (AID 2284229). Particulars: primary human B cells with PBMC. The method, boiled down:
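Co-culture of human B cells and PBMC, dosed for 24 h in 96-well format. Secreted IL-17A measured with Luminex xMAP; gain-direction fitting against DMSO as baseline.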

Read-out in assay [5]: Tumor necrosis factor (Homo sapiens) (UniProt P01375)
In words: BSK_BT_xTNFa: BioMAP Diversity Plus: BT Assay for Tumor necrosis factor alpha (TNF-alpha) Biomarker Activity (AID 2284230). To be noted: primary human B cells with PBMC. The method, boiled down:
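Read-out: Luminex xMAP quantitation of secreted TNF-alpha from a B cell/PBMC co-culture 24 h after compound addition. Signal analysed relative to DMSO vehicle, positive fitting direction.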

Read-out in assay [6]: Vascular cell adhesion molecule 1 (VCAM1), VCAM1 (gene 7412)
Description: BSK_MyoF_VCAM1: BioMAP Diversity Plus: MyoF Assay for Vascular cell adhesion molecule 1 (VCAM1) Biomarker Activity (AID 2284231). Particulars: primary human lung fibroblasts. The method, boiled down: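 Primary human lung fibroblasts (BioMAP MyoF system) dosed with chemical, VCAM-1 measured by ELISA 24 hours later. Fitted in the positive direction against DMSO; parallel SRB staining assessed cytotoxicity.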

Read-out in assay [7]: Collagen III, COL3A1 (gene 1281)
In words: BSK_MyoF_CollagenIII: BioMAP Diversity Plus: MyoF Assay for Collagen III Biomarker Activity (AID 2284239). To be noted: primary human lung fibroblasts. The method, boiled down:
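Primary human lung fibroblasts (BioMAP MyoF system) exposed 24 h. Collagen III measured by ELISA; positive-direction fit relative to DMSO.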

Read-out in assay [8]: Interleukin 17F (IL17F), IL17F (gene 112744)
Description: BSK_BT_xIL17F: BioMAP Diversity Plus: BT Assay for Interleukin 17F (IL17F) Biomarker Activity (AID 2284243). To be noted: primary human B cells with PBMC. The method, boiled down: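 Human PBMC co-cultured with B cells, compound exposure 24 h; secreted IL-17F quantified by Luminex xMAP, referenced to DMSO control. PBMC viability measured in parallel by Alamar Blue reduction.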

Read-out in assay [9]: Actin alpha 1 (ACTA1), ACTA1 (gene 58)
Description: BSK_MyoF_ACTA1: BioMAP Diversity Plus: MyoF Assay for Actin alpha 1 (ACTA1) Biomarker Activity (AID 2284244). To be noted: primary human lung fibroblasts. The method, boiled down:
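Human lung fibroblast (MyoF system) cultures dosed with test chemical; alpha-SMA measured by ELISA 24 h after dosing, normalized to DMSO control. Cytotoxicity tracked in parallel cultures by SRB total-protein staining.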

Read-out in assay [10]: Interleukin 2 (IL2), IL2 (gene 3558)
In words: BSK_BT_xIL2: BioMAP Diversity Plus: BT Assay for Interleukin 2 (IL2) Biomarker Activity (AID 2284245). Particulars: primary human B cells with PBMC. The method, boiled down: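 Human B cell plus PBMC co-culture, 24 h after chemical dosing; secreted IL-2 quantified by Luminex xMAP multiplex, fitted for signal gain against DMSO baseline.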

Read-out in assay [11]: Basic fibroblast growth factor (bFGF), FGF2 (gene 2247)
Description: BSK_MyoF_bFGF: BioMAP Diversity Plus: MyoF Assay for Basic fibroblast growth factor (bFGF) Biomarker Activity (AID 2284246). To be noted: primary human lung fibroblasts. The method, boiled down: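 Human lung fibroblast cultures were dosed and measured 24 h later in 96-well format. bFGF biomarker levels quantified by ELISA, with activity fitted in the positive direction against DMSO.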

Read-out in assay [12]: Collagen IV, COL4A1 (gene 1282)
Description: BSK_MyoF_CollagenIV: BioMAP Diversity Plus: MyoF Assay for Collagen IV Biomarker Activity (AID 2284247). Particulars: primary human lung fibroblasts. The method, boiled down:
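Primary human lung fibroblasts (MyoF system) dosed 24 h; Collagen IV measured by ELISA. Activity fitted in positive direction against DMSO; cytotoxicity tracked by SRB total-protein staining in parallel cultures.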

Read-out in assay [13]: Plasminogen activator inhibitor-1 (PAI1), SERPINE1 (gene 5054)
In words: BSK_MyoF_PAI1: BioMAP Diversity Plus: MyoF Assay for Plasminogen activator inhibitor-1 (PAI1) Biomarker Activity (AID 2284256).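 On outcome: PAI-1 read 24 h after compound addition.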 Particulars: primary human lung fibroblasts. The method, boiled down: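 Primary human lung fibroblasts treated with chemical for 24 h; PAI-1 levels quantified by ELISA relative to DMSO. Cytotoxicity was assessed in parallel cultures by SRB total-protein staining (0.1% SRB after 10% TCA fixation, 560 nm).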

Read-out in assay [14]: Interleukin-8 (IL8), CXCL8 (gene 3576)
Description: BSK_MyoF_IL8: BioMAP Diversity Plus: MyoF Assay for Interleukin-8 (IL8) Biomarker Activity (AID 2284261). To be noted: primary human lung fibroblasts. The method, boiled down: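 Human lung fibroblast (MyoF system) cultures dosed for 24 h, then IL-8 measured by ELISA. Response taken relative to DMSO; parallel SRB total-protein staining for cytotoxicity.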

Read-out in assay [15]: Decorin, DCN (gene 1634)
Description: BSK_MyoF_Decorin: BioMAP Diversity Plus: MyoF Assay for Decorin Biomarker Activity (AID 2284265). Particulars: primary human lung fibroblasts. The method, boiled down: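 Human lung fibroblast cultures were dosed for 24 h, and decorin was then measured by ELISA. Parallel cultures were stained with sulforhodamine B for total protein as a cytotoxicity check. Gain of signal was fitted relative to DMSO.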

The nature of assay [16]: BSK_MyoF_SRB: Viability Assessment in the BioMAP Diversity Plus: MyoF Assay (AID 2284267).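 Further: total protein by SRB absorbance in parallel cultures as cytotoxicity measure.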 Particulars: primary human lung fibroblasts. The method, boiled down:
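Human lung fibroblasts, 24 h after chemical dosing; total protein measured by 0.1% sulforhodamine B staining after 10% TCA fixation, read at 560 nm, fitted relative to DMSO baseline.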

Read-out in assay [17]: Matrix Metallopeptidase 1 (MMP1), MMP1 (gene 4312)
Description: BSK_MyoF_MMP1: BioMAP Diversity Plus: MyoF Assay for Matrix Metallopeptidase 1 (MMP1) Biomarker Activity (AID 2284268). To be noted: primary human lung fibroblasts. The method, boiled down:
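Human lung fibroblast primary cells; MMP1 measured by ELISA 24 h after dosing, fitted in the positive direction relative to DMSO. Parallel SRB staining (0.1%, after 10% TCA fixation, 560 nm) assesses overt cytotoxicity.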

Read-out in assay [18]: TIMP metallopeptidase inhibitor 1 (TIMP1), TIMP1 (gene 7076)
Description: BSK_MyoF_TIMP1: BioMAP Diversity Plus: MyoF Assay for TIMP metallopeptidase inhibitor 1 (TIMP1) Biomarker Activity (AID 2284269). To be noted: primary human lung fibroblasts. The method, boiled down: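 ELISA read-out of TIMP-1 from primary human lung fibroblast cultures 24 h after compound dosing; gain of signal relative to DMSO vehicle baseline defines activity.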

Assay [19] concerns the target Retinoic acid receptor alpha (Homo sapiens) (UniProt P10276). Description: ATG_RARa_TRANS: Attagene TRANS-FACTORIAL HepG2 Assay for human Retinoic Acid Receptor alpha (RARa) (AID 2283005; active means hit-call score of the fitted dose curve at least 0.9, where 1 is the maximum). The method, boiled down: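 HepG2 cells transiently transfected with multiple reporter units expressing chimeric RARα-GAL4 fusion, with GAL4-UAS-driven reporters. After 24 h compound exposure, reporter mRNA induction quantified by RT-PCR and capillary electrophoresis with fluorescent labeling; gain-of-signal fitted relative to DMSO control.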

Assay [20] can be described thus: CCTE_Deisenroth_AIME_384WELL_CTox_Inactive: Cytotoxicity Assessment (CTOX) in CCTE's 384-well Estrogen Receptor Transactivation Assay without AIME metabolic competence (metabolism negative), Deisenroth Lab (AID 2284039; active means hit-call score of the fitted dose curve at least 0.9, where 1 is the maximum;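 further: cell viability via live-cell protease substrate cleaved to fluorescent probe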). The method, boiled down: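 Fluorescent protease-substrate viability readout after 24 h exposure of VM7Luc4E2 cells to conditioned medium. Chemicals (0.002–200 uM) first sat 2 h over alginate-water beads, no S9. Data fitted bidirectionally, loss of signal meaning viability loss.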

Records with an inconclusive call do not appear. Active and inactive are the calls of the source. How the source made its calls, unless noted: active means hit-call score of the fitted dose curve at least 0.9, where 1 is the maximum; inactive means score below 0.9.

Retinoic acid receptor alpha (Homo sapiens), sequence (P10276 whole entry, looked up, the tested form may be a part): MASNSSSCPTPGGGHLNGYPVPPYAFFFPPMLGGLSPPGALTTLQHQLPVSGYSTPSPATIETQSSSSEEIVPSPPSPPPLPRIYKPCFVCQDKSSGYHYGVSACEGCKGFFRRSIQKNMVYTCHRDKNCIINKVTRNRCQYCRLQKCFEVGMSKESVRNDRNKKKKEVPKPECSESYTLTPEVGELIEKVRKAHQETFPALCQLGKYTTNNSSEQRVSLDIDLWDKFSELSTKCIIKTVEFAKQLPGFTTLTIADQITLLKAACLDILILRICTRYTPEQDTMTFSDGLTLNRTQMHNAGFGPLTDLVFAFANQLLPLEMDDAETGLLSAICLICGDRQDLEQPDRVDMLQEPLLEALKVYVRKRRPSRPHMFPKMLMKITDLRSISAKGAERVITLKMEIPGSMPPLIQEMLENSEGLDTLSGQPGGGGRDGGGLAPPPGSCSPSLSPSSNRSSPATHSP
Tumor necrosis factor (Homo sapiens), sequence (P01375 whole entry, looked up): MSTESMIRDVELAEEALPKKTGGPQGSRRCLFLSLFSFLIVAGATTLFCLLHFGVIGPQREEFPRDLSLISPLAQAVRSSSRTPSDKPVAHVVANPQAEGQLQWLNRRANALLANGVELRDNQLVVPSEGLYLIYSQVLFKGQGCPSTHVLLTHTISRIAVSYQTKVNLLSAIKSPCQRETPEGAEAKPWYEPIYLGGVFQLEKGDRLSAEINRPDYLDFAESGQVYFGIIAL
human Phosphodiesterase 10 (PDE10), PDE10A (gene 10846), sequence (Q9Y233 whole entry, looked up): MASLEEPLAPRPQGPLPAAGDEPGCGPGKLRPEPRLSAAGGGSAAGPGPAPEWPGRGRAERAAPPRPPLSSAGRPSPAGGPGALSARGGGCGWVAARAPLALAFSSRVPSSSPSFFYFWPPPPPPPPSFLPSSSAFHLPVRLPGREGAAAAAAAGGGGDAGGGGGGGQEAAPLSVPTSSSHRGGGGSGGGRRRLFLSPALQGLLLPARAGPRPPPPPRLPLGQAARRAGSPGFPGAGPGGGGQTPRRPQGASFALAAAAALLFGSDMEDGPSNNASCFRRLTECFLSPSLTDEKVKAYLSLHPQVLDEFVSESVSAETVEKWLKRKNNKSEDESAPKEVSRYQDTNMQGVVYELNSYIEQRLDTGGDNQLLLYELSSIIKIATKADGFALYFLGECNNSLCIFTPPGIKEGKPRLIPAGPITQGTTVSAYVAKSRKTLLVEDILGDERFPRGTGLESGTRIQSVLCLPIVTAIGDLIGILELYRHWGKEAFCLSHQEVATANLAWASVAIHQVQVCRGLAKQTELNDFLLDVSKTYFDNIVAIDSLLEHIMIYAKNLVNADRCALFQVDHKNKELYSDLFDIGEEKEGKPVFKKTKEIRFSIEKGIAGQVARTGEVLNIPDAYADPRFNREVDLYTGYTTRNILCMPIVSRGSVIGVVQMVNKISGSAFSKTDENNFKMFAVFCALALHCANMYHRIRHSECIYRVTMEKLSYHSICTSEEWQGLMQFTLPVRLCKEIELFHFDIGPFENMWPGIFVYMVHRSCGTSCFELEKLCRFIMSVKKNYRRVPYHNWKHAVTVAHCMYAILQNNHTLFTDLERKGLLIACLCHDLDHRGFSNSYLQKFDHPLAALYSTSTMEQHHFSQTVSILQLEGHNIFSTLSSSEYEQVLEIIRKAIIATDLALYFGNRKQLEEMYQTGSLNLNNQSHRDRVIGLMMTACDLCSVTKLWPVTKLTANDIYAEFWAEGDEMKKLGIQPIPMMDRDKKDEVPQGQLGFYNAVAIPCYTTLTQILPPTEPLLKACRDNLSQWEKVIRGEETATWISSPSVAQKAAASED

As to `CC(C)CC(=O)CC(C)CC(C)C` (stereo not given), the compound was called inactive in assay [1], in assay [2], in assay [3], in [4], in assay [5] and in assay [6]. Moreover, the outcome in assay [7], in [8], in assay [9], in assay [10], in assay [11] and in [12] was inactive. For the same compound, the result in assay [13], in assay [14], in assay [15], in assay [16], in [17] and in assay [18] was inactive.

`CCCCCCCCCC/C=C/C1CC(=O)OC1=O` (stereo not given): the outcome in assay [2], in [3], in assay [4], in assay [5], in [6] and in assay [7] was inactive. In addition, the outcome in assay [8], in assay [9], in assay [10], in assay [11], in [12] and in assay [13] was inactive. Besides, the result in assay [14], in assay [15], in assay [16], in assay [17] and in assay [18] was inactive.

`CC(=O)c1nccs1`: the compound was classed as inactive in assay [19].

For the compound `Cc1ccnc(N)c1`, the call in assay [19] was inactive.

With `CCCCCCCCCCCCCCCCCC[N+](C)(C)C`, the AC50 in [1] is 1710 nM (active); in assay [2] it was 2660 nM (active); in [3], 5000 nM (active); in [4] it was 1360 nM (active); in assay [5] it was 2620 nM (active); in assay [6], 3330 nM (active). The AC50 was 2730 nM (active) in assay [7]; 2080 nM (active) in [8]; 1690 nM (active) in [9]; 1810 nM (active) in assay [10]; 3730 nM (active) in assay [11]; 3720 nM (active) in assay [12]. Further, the AC50 in [13] is 3360 nM (active); in assay [14], 8890 nM (active); in assay [16], 3600 nM (active); in [17] it was 1240 nM (active); in [18], 8130 nM (active). Moreover, the outcome in assay [15] was inactive.

`O=C(C(=O)c1ccccc1)c1ccccc1`: the result in [2], in [3], in assay [4], in assay [5], in [6] and in assay [7] was inactive. The result in assay [8], in assay [9], in assay [10], in assay [11], in assay [13] and in assay [14] was inactive. In addition, the result in assay [15], in assay [16], in assay [17] and in assay [18] was inactive. Further, the AC50 in assay [12] was 913 nM (active).

With `O=C(CC(C(=O)OC1CCCCC1)S(=O)(=O)O)OC1CCCCC1` (stereo not given), the compound was classed as inactive in assay [20].

With `N#CCN(CC#N)CCN(CC#N)CC#N`, in assay [1], the AC50 was 12100 nM (active).

`C/C=C(\C)C(=O)OCC/C=C\CC`: the compound was called inactive in [19].
